Source: PubChem BioAssay (EPA / NIEHS)
Results filed as inconclusive are left out. Active and inactive are the calls of the source. Rule for the calls, unless noted: active = hit-call score of the fitted dose curve at least 0.9, where 1 is the maximum; inconclusive = response in the unintended direction; inactive = score below 0.9.

Tests used:
[1] = CCTE_Mundy_HCI_iCellGluta_NOG_NeuriteLength: CCTE's Neurite Outgrowth Assay in iCellGluta cells for Neurite Length, Mundy Lab (AID 2284318)
How it was run: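 Automated high-content imaging of betaIII-tubulin (Alexa Fluor-488) and Hoechst-stained cells gave neurite length, normalized to the DMSO baseline.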

[2] = VALA_TUBHUV_Antagonist_TubuleLength: VALA Sciences human Umbilical Vein Endothelial Tubule Formation (TUBHUV) Antagonism Assay (AID 2284325)
Protocol: VALA_TUBHUV_Antagonist is a cell-based, multiplexed assay that uses human umbilical vein endothelial cells (HUVEC). Measurements were taken 72 hours after chemical dosing in a 96-well plate.VALA_TUBHUV_Antagonist_TubuleLength is the one of two assay components measured from the VALA_TUBHUV_Antagonist assay. It is designed to make measurements of tubulogenesis, a form of morphology reporter, as detected with fluorescence intensity signals by HCS Fluorescent Imaging technology. This VALA_TUBHUV_Antagonist assay was designed to detect chemical suppression of tubulogenesis, i.e. antagonism.Data from the assay component VALA_TUBHUV_Antagonist_TubuleLength was analyzed at the endpoint, VALA_TUBHUV_Antagonist_TubuleLength, in the positive analysis fitting direction relative to DMSO as the negative control and baseline of activity. Using a type of morphology reporter, loss-of-signal activity can be used to understand developmental effects. To generalize the intended target to other relatable targets, this assay endpoint is annotated to the neurodevelopment intended target family, where the subfamily is tubulogenesis.
[…]

[3] = VALA_MIGHUV1_ScratchOnly_CellCount: Viability Assessment in the VALA Sciences human Umbilical Vein Endothelial Cell Migration (MIGHUV) Assay, Scratch Wound Inhibited Recovery (AID 2284327)
How it was run: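 Hoechst-stained nuclei in the scratch wound were counted by high-content imaging after a 24 h recovery period. Scratched HUVEC monolayers received 6-point concentration series, triplicate, in 0.1% DMSO, fit against DMSO.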

IYD (gene 389434) = assay: CCTE_GLTED_hIYD: CCTE's human Iodotyrosine Deiodinase (xIYD) Inhibition Assay, Great Lakes Toxicology and Ecology Division (GLTED) Lab (AID 2284317);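 note: cell-free human IYD enzyme made in baculovirus insect cells; iodide freed from monoiodotyrosine measured by cerium arsenite color change at 420 nm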
How it was run: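 Deiodination of MIT by insect-cell-produced human IYD is measured after a 3 h incubation with test chemical. Free iodide passes through a Dowex column and accelerates Sandell-Kolthoff Ce4+ reduction, read at 420 nm; run in triplicate.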

[4] = TAMU_PeakParms_SingleDonor1434_Asystole: Texas A&M University (TAMU) 1.5-hr Human Induced Pluripotent Stem Cell (iPSC)-derived Cardiomyocytes Calcium (Ca+2) Flux Assay for Cardiotoxicity: Asystole (quiescence of beating) (AID 2284328)
How it was run: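 Human iPSC-derived cardiomyocytes (donor 1434) were exposed to 0.2, 1, 10 and 100 uM compound in 0.5% DMSO for 90 min at 37C. Ca2+-dye fluorescence gave average peak frequency; POD is EC95, a 95% beat-rate drop versus DMSO.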

[5] = system: Brachyury (BRA) Protein Expression, Deisenroth Lab, TBXT (gene 6862); assay: CCTE_Deisenroth_DEVTOX-GLR_legacy_Bra: (Legacy) CCTE's DevTox GLR-Endo Assay Evaluation of Brachyury (BRA) Protein Expression, Deisenroth Lab (AID 2284329; active = hit-call score of the fitted dose curve at least 0.9, where 1 is the maximum; inactive = score below 0.9)
Protocol: CCTE_Deisenroth_DEVTOX-GLR_legacy assay is a cell-based, multiplex-readout assay that uses RUES2-GLR, a human pluripotent cell line, with measurements taken at 48 hours after chemical dosing in a 384-well microplateCCTE_Deisenroth_DEVTOX-GLR_legacy_Bra is one of 4 assay components calculated from the CCTE_Deisenroth_DEVTOX-GLR_legacy assay that measures an increase in the percentage of cells in an […] state. It is designed to make measurements of inducible reporter a form of fluorescent protein induction as detected with optical fluorescence microscopy. Percentage Bra+ cells are determined by calculating the number of Bra+ cells divided by cell count. A cell is Bra+ if the cell Bra mean intensity is 5x BMAD above the pluripotent control median cell Bra mean. The assay endpoint was analyzed with bidirectional fitting with the 0.2% DMSO control median percent Bra in the DEVTOX-GLR assay subtracted.Data from the assay component CCTE_Deisenroth_DEVTOX-GLR_legacy_Bra was analyzed into 1 assay endpoint. This assay endpoint, CCTE_Deisenroth_DEVTOX-GLR_legacy_Bra, was analyzed in the positive analysis fitting direction relative to DMSO as the negative control and baseline activity. Using a type of inducible reporter, gain-of-signal activity can be used to understand changes in gene expression. Furthermore, this assay endpoint can be referred to as a secondary readout, because this assay has produced multiple assay endpoints where this one serves as a measure of mesoderm differentiation. To generalize the intended target to other relatable targets, this assay endpoint is annotated to the transcription factor intended target family, where the subfamily is T-box protein.
All assay protocols are aligned to the DevTox GLR-Endo assay workflow. […] Cell identification and mean biomarker fluorescence intensities are calculated with image analysis software to determine the total cell counts for viability assessment and the biomarker expression frequency for each lineage-dependent assay. […]

[6] = CCTE_Deisenroth_DEVTOX-GLR_legacy_CellCount: (Legacy) Viability Assessment in CCTE's DevTox GLR-Endo Assay, Deisenroth Lab (AID 2284331; active = hit-call score of the fitted dose curve at least 0.9, where 1 is the maximum; inactive = score below 0.9); conditions: actives raise or lower the signal
How it was run: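 Nuclei count by fluorescence high-content imaging (5 fields/well) after 48 h differentiation of RUES2-GLR cells. Two exposures, 24 h apart; 1 nM - 200 uM series; n=4. Bidirectional fit vs DMSO.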

[7] = CCTE_Deisenroth_5AR_NBTE_donor: CCTE's 5alpha-reductase NanoBRET Target Engagement Assay […], Deisenroth Lab (AID 2284319; active = hit-call score of the fitted dose curve at least 0.9, where 1 is the maximum; inactive = score below 0.9); conditions: actives raise or lower the signal
How it was run: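 Donor NanoLuc luminescence at 460-20 nm is the read-out, serving artifact detection. Transiently expressed SRD5A2-NanoLuc in HEK293T; 5 h total chemical exposure, testosterone tracer added for the final 2 h; fitting bidirectional relative to DMSO baseline.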

[8] = CCTE_Deisenroth_5AR_NBTE_acceptor: CCTE's 5alpha-reductase NanoBRET Target Engagement Assay - Autofluorescence Screen, Deisenroth Lab (AID 2284321; active = hit-call score of the fitted dose curve at least 0.9, where 1 is the maximum; inactive = score below 0.9;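 note: compound fluorescence in the acceptor channel under 460 nm excitation flags autofluorescence artifacts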); conditions: actives raise or lower the signal
How it was run: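 Chemicals diluted to a nominal 100 uM in DMSO were scanned at 460 nm excitation. Samples were read in three independent runs (n=3). Gain or loss of acceptor signal was fitted relative to DMSO.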

SRD5A2 (gene 6716) = assay: CCTE_Deisenroth_5AR_NBTE_ratio: CCTE's 5alpha-reductase NanoBRET Target Engagement Assay - Ratio, Deisenroth Lab (AID 2284322; active = hit-call score of the fitted dose curve at least 0.9, where 1 is the maximum; inactive = score below 0.9); conditions: actives raise or lower the signal
How it was run: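 HEK293T cells transiently expressing an SRD5A2-NanoLuc fusion (20 h post-transfection) were exposed to test chemical (10 nM - 29.9 uM, 8 points) for 3 h, then testosterone tracer for a further 2 h. Acceptor/donor BRET ratio was fitted bidirectionally against DMSO baseline.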

Q: Which results are given for `S=C(S)NCCNC(=S)S.[Mn+2].[S-]C([S-])=NCCN=C([S-])[S-].[Zn+2]`?
A: outcome [1]: inactive; outcome [2]: inactive; outcome [3]: inactive

Q: Which AC50 [1] does the source give for `CCN(CC)C(=O)c1cccc(C)c1` here?
A: 50.5 µM (active)

Q: Which outcome [1] does the source give for `CCCN(CCC)C(=O)SCC` here?
A: inactive

Q: Which AC50 [1] does the source give for `C#CCOC(=O)[C@@H](C)Oc1ccc(Oc2ncc(Cl)cc2F)cc1` here?
A: 22 µM (active)

Q: Which results are given for `CC(C)(c1ccc(O)cc1)c1ccc(O)cc1`?
A: outcome (IYD (gene 389434)): inactive; AC50 [2]: 75.1 µM (active); outcome [4]: inactive; AC50 [5]: 49.5 µM (active); AC50 [6]: 35.6 µM (active)

Q: For `N[C@@H](Cc1cc(I)c(Oc2ccc(O)c(I)c2)c(I)c1)C(=O)O`, which outcome [2] is on record?
A: inactive

Q: Which outcome [7] does the source give for `CC1(C)C(C=C(Cl)Cl)C1C(=O)OCc1cccc(Oc2ccccc2)c1` (configuration not stated) here?
A: inactive

Q: What about the outcome [8] of the same compound?
A: inactive

Q: What about the outcome (SRD5A2 (gene 6716)) of the same compound?
A: inactive

Q: What about the outcome [4] of the same compound?
A: inactive

Q: For `CC(C)CCCCCCc1ccc(O)cc1`, which AC50 (IYD (gene 389434)) is on record?
A: 48.4 µM (active)

Q: What about the outcome [7] of the same compound?
A: inactive

Q: What about the outcome [8] of the same compound?
A: inactive

Q: And the outcome (SRD5A2 (gene 6716))?
A: inactive

Q: And the outcome [2]?
A: inactive

Q: Which outcome [4] does the source give for `CC(=O)[C@H]1CC[C@H]2[C@@H]3CCC4=CC(=O)CC[C@]4(C)[C@H]3CC[C@]12C` here?
A: inactive

Q: With `CCOC(=O)C(C)Oc1ccc(Oc2nc3ccc(Cl)cc3o2)cc1` (configuration not stated) as the compound, how does the outcome (IYD (gene 389434)) read?
A: inactive

Q: For `Cc1nn(C)c(Oc2ccccc2)c1C=NOCc1ccc(C(=O)OC(C)(C)C)cc1`, which AC50 [1] is on record?
A: 0.353 µM (active)

Q: Which outcome [4] does the source give for `c1ccc2[nH]c(-c3cscn3)nc2c1` here?
A: inactive

Q: Which results are given for `CCCCC(CC)COC(=O)c1ccccc1C(=O)O` (configuration not stated)?
A: outcome [5]: inactive; AC50 [6]: 112 µM (active)

Q: For `OB(O)O`, which outcome [5] is on record?
A: inactive

Q: And the outcome [6]?
A: inactive

Q: Which outcome [7] does the source give for `O=C(O)c1ccccc1` here?
A: inactive

Q: And the outcome [8]?
A: inactive

Q: And the outcome (SRD5A2 (gene 6716))?
A: inactive

Q: What about the outcome [4] of the same compound?
A: inactive

Q: With `COCCO` as the compound, how does the outcome [4] read?
A: inactive

Q: Which results are given for `O=C(Nc1ccc([N+](=O)[O-])cc1Cl)c1cc(Cl)ccc1O`?
A: outcome [7]: inactive; outcome [8]: inactive; outcome (SRD5A2 (gene 6716)): inactive
